This is an account of results in the supplement of paper PMC10849652.

Targets with a hit are over-represented here; the source holds about 7,900 in all. About 0.6% of all pairs of compound and target were hits.

Chain of UniProt Q330K2 (Q330K2 whole entry, looked up): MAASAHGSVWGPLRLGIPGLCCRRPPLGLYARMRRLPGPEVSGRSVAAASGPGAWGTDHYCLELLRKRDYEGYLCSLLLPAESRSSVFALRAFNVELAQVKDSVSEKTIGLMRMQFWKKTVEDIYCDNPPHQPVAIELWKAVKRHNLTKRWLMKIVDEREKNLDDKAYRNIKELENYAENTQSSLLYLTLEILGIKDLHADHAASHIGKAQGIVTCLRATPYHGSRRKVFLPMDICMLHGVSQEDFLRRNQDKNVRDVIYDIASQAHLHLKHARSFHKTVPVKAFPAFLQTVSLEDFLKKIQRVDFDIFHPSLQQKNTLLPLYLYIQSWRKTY
Chain of UniProt Q9BZF1 (Q9BZF1 whole entry, looked up): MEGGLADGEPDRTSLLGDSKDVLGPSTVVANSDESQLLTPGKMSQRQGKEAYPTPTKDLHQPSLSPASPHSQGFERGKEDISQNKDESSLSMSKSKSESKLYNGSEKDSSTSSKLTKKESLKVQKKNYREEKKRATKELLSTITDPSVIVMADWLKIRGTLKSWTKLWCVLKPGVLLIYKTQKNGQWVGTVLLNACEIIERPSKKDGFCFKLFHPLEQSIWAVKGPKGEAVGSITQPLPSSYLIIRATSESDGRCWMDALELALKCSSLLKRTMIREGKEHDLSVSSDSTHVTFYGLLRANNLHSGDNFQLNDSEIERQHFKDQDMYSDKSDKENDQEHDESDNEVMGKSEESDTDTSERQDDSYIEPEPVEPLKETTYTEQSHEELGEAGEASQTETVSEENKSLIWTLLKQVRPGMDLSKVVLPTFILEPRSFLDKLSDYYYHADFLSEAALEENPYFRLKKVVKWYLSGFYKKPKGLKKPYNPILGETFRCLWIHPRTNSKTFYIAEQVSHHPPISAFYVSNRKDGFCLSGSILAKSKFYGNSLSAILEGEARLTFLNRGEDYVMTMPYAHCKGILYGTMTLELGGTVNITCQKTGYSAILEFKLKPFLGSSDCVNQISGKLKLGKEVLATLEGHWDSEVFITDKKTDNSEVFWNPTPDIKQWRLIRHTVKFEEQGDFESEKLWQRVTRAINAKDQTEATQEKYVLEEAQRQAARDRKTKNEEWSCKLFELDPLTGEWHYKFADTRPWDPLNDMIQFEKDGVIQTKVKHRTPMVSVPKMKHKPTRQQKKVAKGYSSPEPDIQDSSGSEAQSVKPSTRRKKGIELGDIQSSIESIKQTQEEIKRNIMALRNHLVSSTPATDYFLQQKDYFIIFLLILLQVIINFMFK
Chain of UniProt P03905 (P03905 whole entry, looked up): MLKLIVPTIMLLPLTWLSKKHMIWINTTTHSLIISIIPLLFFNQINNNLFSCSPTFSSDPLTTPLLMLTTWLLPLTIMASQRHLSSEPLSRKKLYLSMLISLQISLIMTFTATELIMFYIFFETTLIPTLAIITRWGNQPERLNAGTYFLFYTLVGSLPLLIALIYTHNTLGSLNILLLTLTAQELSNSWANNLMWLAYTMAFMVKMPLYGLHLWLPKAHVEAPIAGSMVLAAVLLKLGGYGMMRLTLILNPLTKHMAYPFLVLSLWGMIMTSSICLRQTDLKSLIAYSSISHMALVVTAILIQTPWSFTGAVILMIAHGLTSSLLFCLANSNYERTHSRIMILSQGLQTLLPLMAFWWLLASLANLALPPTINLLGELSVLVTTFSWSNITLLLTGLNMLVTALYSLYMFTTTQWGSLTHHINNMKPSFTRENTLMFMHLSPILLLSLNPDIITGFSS
Chain of UniProt O00217 (O00217 whole entry, looked up): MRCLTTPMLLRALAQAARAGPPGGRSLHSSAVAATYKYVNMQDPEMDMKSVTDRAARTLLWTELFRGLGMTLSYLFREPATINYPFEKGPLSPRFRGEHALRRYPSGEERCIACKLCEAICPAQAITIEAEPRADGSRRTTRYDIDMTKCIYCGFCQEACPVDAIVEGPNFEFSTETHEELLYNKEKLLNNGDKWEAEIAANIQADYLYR
Chain of UniProt Q9BUK6 (Q9BUK6 whole entry, looked up): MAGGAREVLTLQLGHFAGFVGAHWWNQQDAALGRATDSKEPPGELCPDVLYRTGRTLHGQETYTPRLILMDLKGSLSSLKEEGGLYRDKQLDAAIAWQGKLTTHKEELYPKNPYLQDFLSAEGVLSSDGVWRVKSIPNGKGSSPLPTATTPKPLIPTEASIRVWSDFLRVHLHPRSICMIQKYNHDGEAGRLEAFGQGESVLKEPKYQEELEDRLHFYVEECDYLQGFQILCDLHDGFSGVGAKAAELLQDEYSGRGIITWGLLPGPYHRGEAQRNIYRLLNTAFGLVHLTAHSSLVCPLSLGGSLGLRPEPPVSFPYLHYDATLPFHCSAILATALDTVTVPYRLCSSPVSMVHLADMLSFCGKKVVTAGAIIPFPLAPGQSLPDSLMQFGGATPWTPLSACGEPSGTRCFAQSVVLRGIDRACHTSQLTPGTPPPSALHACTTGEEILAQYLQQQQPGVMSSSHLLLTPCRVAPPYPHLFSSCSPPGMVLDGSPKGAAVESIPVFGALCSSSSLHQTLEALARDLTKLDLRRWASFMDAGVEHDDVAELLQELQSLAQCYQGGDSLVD
Chain of UniProt P35580 (P35580 whole entry, looked up): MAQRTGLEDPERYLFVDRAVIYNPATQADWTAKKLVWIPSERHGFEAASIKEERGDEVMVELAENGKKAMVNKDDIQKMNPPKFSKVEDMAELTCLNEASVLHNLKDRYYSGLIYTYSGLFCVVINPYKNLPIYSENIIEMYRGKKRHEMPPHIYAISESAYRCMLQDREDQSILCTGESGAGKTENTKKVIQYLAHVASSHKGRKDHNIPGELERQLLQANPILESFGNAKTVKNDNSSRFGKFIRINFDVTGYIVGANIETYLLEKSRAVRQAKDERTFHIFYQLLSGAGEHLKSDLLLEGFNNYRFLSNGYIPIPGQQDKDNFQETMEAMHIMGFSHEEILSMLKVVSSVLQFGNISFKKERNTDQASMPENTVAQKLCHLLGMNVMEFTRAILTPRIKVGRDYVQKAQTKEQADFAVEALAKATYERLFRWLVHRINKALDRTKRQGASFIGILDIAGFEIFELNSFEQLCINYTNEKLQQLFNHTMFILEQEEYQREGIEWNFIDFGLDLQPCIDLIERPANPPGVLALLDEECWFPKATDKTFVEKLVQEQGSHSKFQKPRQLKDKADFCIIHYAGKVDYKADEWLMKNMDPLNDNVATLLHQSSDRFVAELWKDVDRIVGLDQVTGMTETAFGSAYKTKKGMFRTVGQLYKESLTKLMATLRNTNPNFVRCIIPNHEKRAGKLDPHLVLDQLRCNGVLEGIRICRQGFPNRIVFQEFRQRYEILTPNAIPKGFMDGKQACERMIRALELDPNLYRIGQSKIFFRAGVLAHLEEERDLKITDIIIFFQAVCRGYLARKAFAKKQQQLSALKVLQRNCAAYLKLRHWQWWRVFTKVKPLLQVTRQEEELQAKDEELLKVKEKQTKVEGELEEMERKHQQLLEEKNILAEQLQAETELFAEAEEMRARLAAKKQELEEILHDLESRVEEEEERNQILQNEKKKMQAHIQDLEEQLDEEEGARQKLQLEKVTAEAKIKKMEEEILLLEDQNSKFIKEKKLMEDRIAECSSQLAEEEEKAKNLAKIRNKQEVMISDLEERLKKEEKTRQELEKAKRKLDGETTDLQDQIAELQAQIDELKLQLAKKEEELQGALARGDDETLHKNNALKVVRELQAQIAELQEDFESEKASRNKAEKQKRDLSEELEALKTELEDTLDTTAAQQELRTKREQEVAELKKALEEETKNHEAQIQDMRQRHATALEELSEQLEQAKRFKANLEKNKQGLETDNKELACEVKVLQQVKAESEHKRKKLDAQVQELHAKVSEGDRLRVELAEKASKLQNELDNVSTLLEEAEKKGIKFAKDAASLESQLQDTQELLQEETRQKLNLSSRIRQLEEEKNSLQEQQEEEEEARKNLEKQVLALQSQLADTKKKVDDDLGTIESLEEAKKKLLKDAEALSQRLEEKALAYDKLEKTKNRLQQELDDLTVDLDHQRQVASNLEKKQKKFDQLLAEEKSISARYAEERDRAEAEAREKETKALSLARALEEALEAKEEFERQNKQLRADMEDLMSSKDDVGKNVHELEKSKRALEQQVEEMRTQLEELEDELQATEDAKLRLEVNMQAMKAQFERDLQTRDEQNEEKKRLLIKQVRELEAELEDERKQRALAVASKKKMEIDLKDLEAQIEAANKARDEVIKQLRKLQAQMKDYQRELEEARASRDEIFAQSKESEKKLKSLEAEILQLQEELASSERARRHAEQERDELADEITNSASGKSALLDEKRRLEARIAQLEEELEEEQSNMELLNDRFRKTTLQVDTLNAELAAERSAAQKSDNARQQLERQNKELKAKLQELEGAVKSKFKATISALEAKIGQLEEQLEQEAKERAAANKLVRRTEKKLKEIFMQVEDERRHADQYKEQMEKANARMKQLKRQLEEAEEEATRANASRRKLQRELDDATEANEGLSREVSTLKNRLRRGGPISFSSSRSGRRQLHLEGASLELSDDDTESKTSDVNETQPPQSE
Chain of UniProt P40261 (P40261 whole entry, looked up): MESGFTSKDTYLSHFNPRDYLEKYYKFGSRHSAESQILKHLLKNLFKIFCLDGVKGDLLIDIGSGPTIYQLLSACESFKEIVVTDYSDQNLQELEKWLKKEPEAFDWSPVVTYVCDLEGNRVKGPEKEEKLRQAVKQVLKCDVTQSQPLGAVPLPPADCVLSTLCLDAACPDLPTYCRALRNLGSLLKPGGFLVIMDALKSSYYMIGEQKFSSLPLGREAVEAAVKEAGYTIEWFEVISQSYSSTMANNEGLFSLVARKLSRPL
Chain of UniProt O14950 (O14950 whole entry, looked up): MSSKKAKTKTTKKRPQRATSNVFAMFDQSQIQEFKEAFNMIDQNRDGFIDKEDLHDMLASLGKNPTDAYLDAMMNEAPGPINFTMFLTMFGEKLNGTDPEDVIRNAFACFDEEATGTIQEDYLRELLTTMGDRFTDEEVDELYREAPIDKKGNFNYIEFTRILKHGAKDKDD

Compound in one test: NC(=O)Nc1cc(-c2cccc(F)c2)sc1C(=O)N[C@H]1CCCNC1
As to the kind of experiment: log2 fold change, soluble protein after heating vs DMSO (PISA); higher = thermal stabilisation; K562 cells, 10 uM, 30 min; active = over 0.2 and 3.5 SD of the protein, either way, in both replicates (recomputed). In a few lines:
(§1)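 Soluble protein was quantified by TMTpro 16plex LC-MS/MS after channel sums were equalised. It was obtained as the supernatant after 21,000xg for 90 min from pooled aliquots of K562 cells (2×10^6 cells/mL, 10 μM compound, 30 min) heated for 3 min across 48°C-58°C and extracted in PBS with 0.5% NP-40 at 4°C. Thermal stability values are relative to control samples and come from duplicates. They are given as log2 fold changes.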
Consider MSH3 (UniProt P20585), for which the log2 fold change was -0.175 (inactive). Same read-out and setting: the same measure for PACS1 (UniProt Q6VY07): 0 (inactive); for NA, A0A0B4J2A0: -0.025 (inactive); for MSTO1 (UniProt Q9BUK6): 0.013 (inactive). Still for that read-out and setting: the figure for NDUFAF6 (UniProt Q330K2) is 0 (inactive); for NRF1 isoform 4 (UniProt Q16656) it is 0.021 (inactive); for NNMT (UniProt P40261) it is 0.013 (inactive). On to NDUFS8 (UniProt O00217), for which the log2 fold change was -0.049 (inactive). As to NCKAP1 isoform 2 (UniProt Q9Y2A7), the log2 fold change is 0.066 (inactive).

With MYH10 isoform 3 (UniProt P35580), the log2 fold change was 0.014 (inactive).

For the target MYL12B (UniProt O14950), the log2 fold change was 0.09 (inactive). OSBPL8 (UniProt Q9BZF1): the log2 fold change is -0.06 (inactive).

As to NAP1L1 (UniProt P55209), the log2 fold change was -0.084 (inactive). Same read-out and setting: the figure for NOP53 (UniProt Q9NZM5) is 0.054 (inactive). On to MT-ND4 (UniProt P03905), for which the log2 fold change was 0.052 (inactive).

Compound in a further test: NC(=O)c1cnc(N[C@@H]2CCCC[C@@H]2N)nc1Nc1cccc(-n2nccn2)c1
The test is described as above. An outline of the steps: as §1
MORC3 (UniProt Q14149): the log2 fold change was -0.047 (inactive). The same measure, in the same setting: the figure for MRPS31 (UniProt Q92665) is 0.03 (inactive). Regarding MRPS9 (UniProt P82933), the log2 fold change was -0.011 (inactive). Still for that read-out and setting: the figure for NDUFA9 (UniProt Q16795) is -0.089 (inactive); for OSTM1 (UniProt Q86WC4) it is -0.029 (inactive).

For MRPS24 (UniProt Q96EL2), the log2 fold change is -0.016 (inactive). On the same count and under the same terms, the figure for NDUFS4 (UniProt O43181) is 0.026 (inactive); for OXSR1 (UniProt O95747) it is -0.048 (inactive); for MIS12 (UniProt Q9H081) it is -0.084 (inactive). On the same count and under the same terms, the figure for NGLY1 (UniProt Q96IV0) is 0.059 (inactive). Same read-out and setting: the figure for MND1 (UniProt Q9BWT6) is -0.012 (inactive); for NOL7 (UniProt Q9UMY1) it is 0.131 (inactive). In the case of NDFIP1 (UniProt Q9BT67), the log2 fold change was -0.16 (inactive).

Regarding MTHFS (UniProt P49914), the log2 fold change was -0.028 (inactive).

As to MRPL50 (UniProt Q8N5N7), the log2 fold change was 0.154 (inactive).

Consider NEDD4L (UniProt Q96PU5), for which the log2 fold change was -0.062 (inactive). On the same count and under the same terms, the same measure for NUCKS1 (UniProt Q9H1E3): 0.035 (inactive); for MOV10 (UniProt Q9HCE1): 0.031 (inactive).

With NUDT21 (UniProt O43809), the log2 fold change is -0.002 (inactive). The same measure, in the same setting: the same measure for OGFR (UniProt Q9NZT2): -0.198 (inactive); for MSH6 (UniProt P52701): -0.091 (inactive).

With NECTIN2 (UniProt Q92692), the log2 fold change was 0.107 (inactive). With MKNK1 (UniProt Q9BUB5), the log2 fold change was -0.157 (inactive).

Consider PAK1 isoform 2 (UniProt Q13153), for which the log2 fold change was 0.051 (inactive). Turning to MSH3 (UniProt P20585), the log2 fold change was -0.001 (inactive). The same measure, in the same setting: the figure for PACS1 (UniProt Q6VY07) is 0.041 (inactive). Consider NA, A0A0B4J2A0, for which the log2 fold change was 0.029 (inactive). On the same count and under the same terms, the same measure for MSTO1 (UniProt Q9BUK6): 0.015 (inactive).

As to NDUFAF6 (UniProt Q330K2), the log2 fold change is -0.152 (inactive). As for NRF1 isoform 4 (UniProt Q16656), the log2 fold change is -0.088 (inactive).

On to NNMT (UniProt P40261), for which the log2 fold change was -0.04 (inactive). On the same count and under the same terms, the same measure for NDUFS8 (UniProt O00217): -0.042 (inactive); for NCKAP1 isoform 2 (UniProt Q9Y2A7): -0.009 (inactive). The same measure, in the same setting: the figure for MYH10 isoform 3 (UniProt P35580) is -0.026 (inactive); for MYL12B (UniProt O14950) it is 0.084 (inactive). On to OSBPL8 (UniProt Q9BZF1), for which the log2 fold change was -0.03 (inactive). Same read-out and setting: the same measure for NAP1L1 (UniProt P55209): 0.049 (inactive); for NOP53 (UniProt Q9NZM5): 0.201 (inactive); for MT-ND4 (UniProt P03905): 0.038 (inactive).
